Source: PubChem BioAssay
M1 antagonist = M1 muscarinic receptor (rat) antagonism | CHO-M1 cells, Fluo-4 calcium, ACh EC80 antagonist mode; stronger effect = lower value | B-score at 10 µM | 64,000 compounds, 3.4% hits;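 active = calcium fluorescence response, raw or row-and-column corrected B-score, differing from the plate sample mean either way at a set confidence level, mostly lower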
Target sequence (P08482 whole entry, looked up): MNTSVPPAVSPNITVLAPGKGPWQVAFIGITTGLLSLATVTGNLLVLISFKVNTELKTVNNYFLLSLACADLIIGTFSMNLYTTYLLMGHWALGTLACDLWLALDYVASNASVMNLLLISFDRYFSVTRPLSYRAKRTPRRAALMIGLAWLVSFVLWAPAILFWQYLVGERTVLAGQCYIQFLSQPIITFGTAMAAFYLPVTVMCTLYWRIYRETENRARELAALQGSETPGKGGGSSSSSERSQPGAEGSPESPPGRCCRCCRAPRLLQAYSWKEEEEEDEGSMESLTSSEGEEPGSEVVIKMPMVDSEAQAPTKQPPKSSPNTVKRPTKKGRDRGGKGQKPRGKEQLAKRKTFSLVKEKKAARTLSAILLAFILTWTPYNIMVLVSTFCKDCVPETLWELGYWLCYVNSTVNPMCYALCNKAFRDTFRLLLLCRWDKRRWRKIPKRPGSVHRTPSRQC
PLAP activator = activators of human placental alkaline phosphatase; purified PLAP enzyme, luminescent substrate read-out; stronger effect = higher value; AID 696; 96,000 compounds, 1.2% hits; P05187; activation fold at 20 µM; in the data active = activation fold above about 2
M1 ag = activates the M1 muscarinic receptor. CHO-M1 cells, Fluo-4 calcium fluorescence, agonist mode; stronger effect = higher value. 64,000 compounds, 3% hits. B-score at 10 µM;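 active = fluorescence rise, raw or as B-score row- and column-corrected plate score, outside the 99.7% band of its plate's samples, either direction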
Cav32 inh = blocks human Cav3.2 T-type calcium channel | O95180 | Cav3.2-expressing cells, Fluo-4 calcium fluorescence FDSS; stronger effect = lower value | 100,000 compounds, 4% hits | B-score at 10 µM;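 active = single-dose well whose peak fluorescence ratio is a statistical outlier from its plate by either plate-standardised score or position-corrected B-score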
Numbers stand for hits; . = inactive; / = not tested or not shown. Compounds with a hit are over-represented: about 7.6% of the library has one in this group of screens.

SMILES	M1 antagonist	PLAP activator	M1 ag	Cav32 inh
COc1ccc(S(=O)(=O)N2CCSC2c2ccc(N)cc2)cc1 (centres undefined)	.	.	.	.
Cc1cccc(NC(=S)NN2CCN(C)CC2)c1	/	.	/	.
O=C(CSc1ccc2nnc(-c3cccnc3)n2n1)N1CCc2ccccc21	.	.	-2.9	/
O=C(CCNS(=O)(=O)c1cccc2nsnc12)Nc1ccc2c(c1)OCCO2	.	.	.	.
Cc1cc(S(=O)(=O)Nc2c(C(=O)O)[nH]c3ccccc23)ccc1F	.	2	.	.
CN(C)c1ccc(/C=C(\C#N)C(=O)Nc2nc3c(s2)CCN(Cc2ccccc2)C3)cc1	/	.	/	-4
O=C(CSc1nnc(-c2ccccc2)c(-c2ccccc2)n1)N1CCc2ccccc21	/	.	/	-4.5
Cc1noc(C)c1COC(=O)C1(c2cccc(F)c2)CCCC1	.	.	.	-5
Nc1c(N(C(=O)Nc2ccc(Cl)c(Cl)c2)C2CCCC2)c(=O)[nH]c(=O)n1Cc1ccccc1	/	.	/	/
O=C(COc1cccc(Cl)c1)Nc1nc(-c2ccc(S(=O)(=O)N3CCOCC3)cc2)cs1	/	/	/	.
CNCCCC1Sc2ccccc2Oc2ccccc21 (centres undefined)	/	/	/	.
Cc1n[nH]c(C)c1CCc1nc2c3ccccc3nc(SCC(=O)Nc3ccccc3F)n2n1	/	2.2	/	.
Cc1ccc(S(=O)(=O)NC(C)CCc2ccccc2)cc1 (centres undefined)	/	.	/	-4.1
COCCNC(=O)c1ccccc1NC(=O)COc1ccccc1	2.1	.	.	.
CC(Nc1cc(N2CCN(C(=O)C(C)(C)C)CC2)ccc1[N+](=O)[O-])c1ccccc1 (centres undefined)	/	.	/	-4.2
Cc1cc(S(=O)(=O)NC(C)C)ccc1OCC(=O)N1CCOCC1	/	.	/	.
C/C(CC(=O)Nc1cccc(Cl)c1)=N\NC(=O)Cc1ccc(Cl)cc1	/	.	/	-9.1
C=CCn1c(SCc2c(C)noc2C)nc2sc3c(c2c1=O)CCCCC3	.	.	.	-4.3
C=C(C)Cn1c(N2CCC(Cc3ccccc3)CC2)nc2c1c(=O)[nH]c(=O)n2C	.	/	.	-4
N#Cc1c(-c2ccco2)nc(SCc2ccc(F)cc2)[nH]c1=O	.	.	.	-4.5
CC(NC(=O)CSc1nnc(-c2cccc(S(=O)(=O)N3CCCCC3)c2)o1)C12CC3CC(CC(C3)C1)C2 (centres undefined)	/	.	/	-7
O=C(CCc1c[nH]c2ccccc12)NCC1CCCO1 (centres undefined)	.	.	.	.
CCCCOc1ccc(C(=O)CCN2CCCCC2)cc1	.	/	.	.
Cc1ccc(CNC(=O)CCNC(=O)Cn2ccc3ccccc3c2=O)o1	.	.	.	.
CC12CC(NC(=O)N1c1ccc(C(=O)N3CCN(c4ccc(F)cc4)CC3)cc1)c1ccccc1O2 (centres undefined)	.	.	.	-5.3
SMILES	M1 antagonist	PLAP activator	M1 ag	Cav32 inh
CSc1nc(-c2ccco2)nn1C(=O)c1ccc(Cl)cc1	/	.	/	/
Cc1cccc(COCC(Cc2ccccc2)N2CCN(C(=O)c3cc(Cl)cc(Cl)c3)CCC2=O)c1 (centres undefined)	/	/	/	-3.4
CC1CCCN(c2nc3c(c(=O)[nH]c(=O)n3C)n2Cc2ccccc2Cl)C1 (centres undefined)	.	.	.	-6.1
COc1ccc(C)cc1NC(=O)CSc1nnc(CC(=O)Nc2ccccc2C)n1C	/	.	/	.
C=CCn1c(Cc2csc(N)n2)nnc1SCC(=O)Nc1ccccc1C(F)(F)F	/	.	/	.
O=Cc1cn(CC(=O)N2CCOCC2)c2ccccc12	/	/	/	.
Cc1ccc(-c2noc(CCCC(=O)N3CCOCC3)n2)cc1	.	.	.	.
CCCCCn1c(N2CCC(Cc3ccccc3)CC2)nc2c1c(=O)[nH]c(=O)n2C	.	/	.	-4.8
Cc1nc(N(C)Cc2ccccc2)c2nnn(Cc3ccccc3)c2n1	/	.	/	.
CCCN(CCC)Cc1cc2ccccc2c2c1COC2	/	.	/	.
Cc1nc(NC(=O)CSc2nnnn2Cc2ccccc2)sc1C	.	.	.	.
CC(=O)c1cccc(NC(=O)CSCc2ccccc2)c1	/	.	/	.
Cc1cc(C)c(C(=O)CSC2=NC(N)=C(C#N)C3(CCCCC3)C2C(N)=O)cc1C (centres undefined)	/	.	/	.
N#C/C(=C\c1ccc[nH]1)S(=O)(=O)c1ccccc1	.	.	.	.
CC1CCN(Cc2nc3c(c(=O)n(C)c(=O)n3C)n2CCN2CCOCC2)CC1	.	/	.	/
CCCCCOC(=O)C1=C(C)N(C)C(=O)NC1c1cc(Br)c(O)c(OC)c1 (centres undefined)	.	.	.	.
COC(=O)Nc1ccc(S(=O)(=O)N2c3ccccc3CCC2C)cc1 (centres undefined)	.	.	.	-7.2
CC(C)Nc1nc(-c2ccccc2)nc(-n2ccnc2)n1	.	.	.	.
Cc1nc2ncnn2c(N2CCCC(C(=O)Nc3ccc4c(c3)CCC4)C2)c1C (centres undefined)	.	2.1	.	.
Cc1ccc(CN2C(=O)C3CCCN3c3ccc(S(=O)(=O)N4CCOCC4)cc32)cc1 (centres undefined)	/	.	/	.
COc1ccc(-c2ccnc3nc(N4CCN(c5ccccc5)CC4)nn23)cc1	/	.	/	.
CCSCc1nnc(SCC(=O)Nc2nc3ccccc3s2)n1C	.	.	.	.
Cc1cc2nn(-c3cccc4ccccc34)nc2cc1NC(=O)c1cccs1	/	.	/	-4.3
O=C(COC(=O)C1CCCCC1C(=O)N1CCc2ccccc21)NCc1ccco1 (centres undefined)	.	.	.	.
CC(C)C1O/C(=N/C(=O)Nc2ccc(Cl)c(Cl)c2)NC1=O (centres undefined)	.	.	.	-5
SMILES	M1 antagonist	PLAP activator	M1 ag	Cav32 inh
COc1ccc(-c2c(C)nn3c(N4CCC(C(=O)NCCN(C)C)CC4)cc(C)nc23)cc1OC	.	.	.	3.1
C=CCN=C(NC#N)SCC(=O)c1cccc(OC)c1	.	.	.	.
NC(=O)/C=C\C(=O)Nc1cccc(C(F)(F)F)c1	/	.	/	/
COc1ccc(N2CCN(CC(=O)Nc3nc4c(s3)CC(C)CC4)CC2)cc1 (centres undefined)	.	2.9	.	.
CCn1c(CN2CCN(c3ccc(Cl)cc3)CC2)nc2ccccc21	/	/	/	-6.7
COc1ccc(OCc2nnc3n2N=C(c2ccc(OC)cc2)CS3)cc1	.	.	.	-7.6
CCc1cc2c(NCC3CCCO3)ncnc2s1 (centres undefined)	.	.	.	.
S=C(NCCSCc1ccc(Cl)c(Cl)c1)Nc1ccccc1	/	/	/	.
CCN(CC)c1ccc(C(=O)OCC(=O)NCC2CCCO2)cc1 (centres undefined)	/	.	/	.
Cc1csc(SCC(=O)Nc2ccc(S(=O)(=O)N3CCCC3)cc2)n1	.	.	.	.
O=C(OCN1C(=O)c2ccccc2C1=O)C1CCCCC1	.	.	.	.
CS(=O)(=O)N(CC(=O)N1CCN(c2ccc(F)cc2)CC1)c1ccc(F)c(Cl)c1	/	.	/	.
CC(=O)COc1ncn(-c2ccccc2)n1	/	.	/	-4.4
NC(=O)CC(NC(=O)Cc1cccc2ccccc12)c1ccc(NCc2ccc(F)c(F)c2)c([N+](=O)[O-])c1 (centres undefined)	/	/	/	.
Cc1nc2cc(N3CCN(C)CC3)c(NC(=O)Cc3ccccc3)cc2c(=O)n1Cc1ccccc1	.	.	.	-7.3
Cn1c(N)c(S(=O)(=O)NCc2ccccc2)c(=O)n(C)c1=O	/	/	/	.
